# From PubChem BioAssay
# Values joined by “and” are separate entries in the source; they are usually repeats but may differ in a detail not shown here. Identical values can stand only once. Some structures have more than one record in an assay (separate samples or runs), and their calls can disagree. Active and inactive are the calls of the source.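 How the source made its calls, unless noted: active means thallium flux through the channel raised or lowered by more than 3 SD from vehicle-only wells, actives on both sides; inactive means the rest.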
# Tests used:
# [1] = P. berghei load reduction in hepatocytes – cell-based, HepG2, luciferase luminescence, HepG2 viability, primary screen (AID 624349; in the data active means parasite load remaining mostly below about 12%, no sharp cut-off; inactive means mostly above about 10%;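 further: 100% = mean of DMSO negative control wells on the same plate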); settings: P. berghei liver stage in HepG2, luciferase luminescence, concentration not given here; parasite load remaining: stronger effect = lower value; viability: measured here: HepG2 viability without parasites
# [2] = signal quenchers or enhancers, Cy5 substrate/SSB – biochemical, NIH Clinical Collection, E. coli SSB, artefact control for HCV NS3 helicase inhibitor project (AID 743268; call rule not given here); settings: Cy5-oligo bound E. coli SSB, fluorescence interference
# [3] = system: Hepatitis C virus NS3 helicase; test: blockers of NS3h binding to DNA – biochemical, fluorescence polarization, NIH Clinical Collection, primary screen (AID 743270; call rule not given here); settings: NS3 helicase binding to Cy5-dT15 DNA, stronger effect = higher value, concentration not given here
# [4] = compounds distorting NS3 helicase fluorescence signal – biochemical, NIH Clinical Collection, artefact control for HCV NS3 helicase inhibitor project (AID 743272; call rule not given here;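 further: HCV NS3 helicase with a Cy5 labelled single stranded DNA probe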); settings: fluorescence interference counterscreen, HCV NS3 helicase assay; stronger effect = lower value
# [5] = modulation of C. elegans fzo-1 (AID 1259413; call rule not given here;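 further: fzo-1 mutant C. elegans worms in liquid wells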); settings: C. elegans fzo-1 modulator screen, mean read-out; stronger effect = higher value
# [6] = viability loss with induced miR-34 in A549 – imaging, A549 dox-inducible miR-34, nuclei and caspase counts, primary screen (AID 1347080;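 active means compounds whose cell count with miR-34 switched on is under 0.7 times the count with it off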); settings: A549 miR-34 inducible, Hoechst nuclei count, 48 h
# F380Y = test: BK channel mutant inhibitors and activators – cell-based, U2OS BacMam, thallium flux, beta subunits, selectivity assay, profiling panel (AID 1259406); settings: U2OS BacMam BK variants, at 30 µM;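 further: initial slope of Thallos dye fluorescence rise after thallium is added; log ratio against the mean of 0.3% DMSO vehicle wells on the same plate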
# F380Y/beta1 = test: as above; settings: U2OS BacMam BK variants, at 30 µM
# F380Y/beta2Delta = test: as above; settings: U2OS BacMam BK variants, at 30 µM
# F380Y/beta4 = test: as above; settings: U2OS BacMam BK variants, at 30 µM
# [7] = target: Calcium-activated potassium channel subunit alpha-1 (Homo sapiens) + Leucine-rich repeat-containing protein 26 (Homo sapiens) (UniProt Q12791+Q2I0M4); test: as above; settings: U2OS BacMam BK variants, F380Y/Slo1WT/gamma1, at 30 µM
# Sequence of Calcium-activated potassium channel subunit alpha-1 (Homo sapiens) + Leucine-rich repeat-containing protein 26 (Homo sapiens) (Q2I0M4 whole entry, looked up, one chain of several): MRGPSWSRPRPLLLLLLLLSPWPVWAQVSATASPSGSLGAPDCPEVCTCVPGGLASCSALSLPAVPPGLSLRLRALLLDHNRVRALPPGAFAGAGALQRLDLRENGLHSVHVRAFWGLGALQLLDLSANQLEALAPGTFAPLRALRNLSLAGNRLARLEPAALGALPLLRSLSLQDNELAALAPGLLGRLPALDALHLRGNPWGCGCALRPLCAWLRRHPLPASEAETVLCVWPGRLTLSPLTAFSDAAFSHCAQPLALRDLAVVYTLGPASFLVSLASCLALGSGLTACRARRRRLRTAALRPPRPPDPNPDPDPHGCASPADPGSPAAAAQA
# R275C = test: as above; settings: U2OS BacMam BK variants, at 30 µM
# R275C/beta1 = test: as above; settings: U2OS BacMam BK variants, at 30 µM
# R275C/beta2Delta = test: as above; settings: U2OS BacMam BK variants, at 30 µM
# R275C/beta4 = test: as above; settings: U2OS BacMam BK variants, at 30 µM
# R275C/Slo1WT/beta2 = test: as above; settings: U2OS BacMam BK variants, at 30 µM
# [8] = target: Single-stranded DNA-binding protein (Escherichia coli (strain K12)) (UniProt P0AGE0); test: SSB-ssDNA binding inhibitors – biochemical, fluorescence polarization, NIH Clinical Collection, counter-screen for HCV NS3 helicase inhibitor project (AID 743271; in the data active means inhibition above about 28%); settings: E. coli SSB-DNA binding, stronger effect = higher value, concentration not given here
# [9] = EMT-state selective cytotoxicity in co-culture – imaging, PC-3E GFP, TEM4-18 mCherry, primary screen (AID 1345086;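 active means compounds killing one labelled cell type while sparing the other, by normalised counts and ratio limits, not self-fluorescent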;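 on all read-outs here: cells exposed to compound for 72 h before imaging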;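 on red/green cell ratio (normalised): normalised mesenchymal count divided by normalised epithelial count so high means epithelial killing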); settings: PC-3E GFP / TEM4-18 mCherry co-culture, imaging cell counts, at 1 µM; for red/green cell ratio (normalised): actives lie on both sides, counts scaled to control wells, 1 = unselective
# [10] = MELAS cybrid and Rieske KO viability enhancers – cell-based, MELAS cybrids, Rieske KO mouse fibroblasts, CellTiter-Glo, primary screen (AID 1508586;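 active means mean z-score across replicates of 1.96 or higher in either the MELAS or the Rieske mutant cell line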;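 further: z relative to plate mean and SD of compound and empty wells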); settings: low glucose
# [11] = stronger effect = lower value, cell number ratio, induced over uninduced
# [12] = measured here: relative caspase fold change +Dox/-Dox
# [13] = measured here: total cells with miR-34 induction, stronger effect = lower value
# [14] = measured here: total cells without miR-34 induction
# [15] = measured here: epithelial PC-3E GFP cell survival
# [16] = measured here: mesenchymal TEM4-18 mCherry cell survival
# [17] = MELAS cybrid survival, CellTiter-Glo 48 h, stronger effect = higher value
# [18] = Rieske KO mouse fibroblast survival, CellTiter-Glo 72 h
smiles,measurement,setting,value
Cc1cccc(CCN2CCC(C(=O)c3ccc(NS(C)(=O)=O)cc3)CC2)n1,parasite load remaining,[1],49.2% (inactive)
same,viability,[1],75.4%
same,fluorescence ratio,[2],0.97 (inactive)
same,inhibition,[3],-6.33% (inactive)
same,fluorescence ratio,[4],0.95 (inactive)
same,mean signal,[5],229 (inactive)
same,fold change,[6]; [11],0.911 (inactive) and 0.937 (inactive) and 0.845 (inactive)
same,fold change,[6]; [12],1.08 and 1.19 and 0.815
same,cell count,[6]; [13],9110 and 5280 and 8030
same,cell count,[6]; [14],10000 and 5630 and 9500
same,log fold change Tl+ flux,F380Y,0.00945 (inactive)
same,log fold change Tl+ flux,F380Y/beta1,0.0315 (inactive)
same,log fold change Tl+ flux,F380Y/beta2Delta,0.0105 (inactive)
same,log fold change Tl+ flux,F380Y/beta4,-0.0658 (inactive)
same,log fold change Tl+ flux,[7],0.0152 (inactive)
same,log fold change Tl+ flux,R275C,-0.00568 (inactive)
same,log fold change Tl+ flux,R275C/beta1,0.0227 (inactive)
same,log fold change Tl+ flux,R275C/beta2Delta,-0.0466 (inactive)
same,log fold change Tl+ flux,R275C/beta4,0.0164 (inactive)
same,log fold change Tl+ flux,R275C/Slo1WT/beta2,-0.028 (inactive)
CNCC[C@H](Oc1cccc2ccccc12)c1cccs1,parasite load remaining,[1],36.5% (inactive) and 51.1% (inactive) and -0.135% (inactive)
same,viability,[1],101% and 64.7% and 0.245%
same,fluorescence ratio,[2],0.96 (inactive) and 0.95 (inactive)
same,inhibition,[3],1.19% (inactive) and -5.46% (inactive)
same,inhibition,[8],2.98% (inactive) and -4.33% (inactive)
same,fluorescence ratio,[4],0.93 (inactive) and 0.89 (inactive)
same,mean signal,[5],220 (inactive)
same,red/green cell ratio (normalised),[9],0.93 (inactive)
same,normalised cell number,[9]; [15],1.07
same,normalised cell number,[9]; [16],1
same,fold change,[6]; [11],0.93 (inactive)
same,fold change,[6]; [12],4.69
same,cell count,[6]; [13],10400
same,cell count,[6]; [14],11200
same,log fold change Tl+ flux,F380Y,-0.075 (inactive)
same,log fold change Tl+ flux,F380Y/beta1,-0.085 (inactive)
same,log fold change Tl+ flux,F380Y/beta2Delta,0.0364 (inactive)
same,log fold change Tl+ flux,F380Y/beta4,-0.0361 (inactive)
same,log fold change Tl+ flux,[7],0.0212 (inactive)
same,log fold change Tl+ flux,R275C,0.0449 (inactive)
same,log fold change Tl+ flux,R275C/beta1,0.207 (active)
same,log fold change Tl+ flux,R275C/beta2Delta,0.066 (inactive)
same,log fold change Tl+ flux,R275C/beta4,0.129 (active)
same,log fold change Tl+ flux,R275C/Slo1WT/beta2,0.0145 (inactive)
O=C(c1ccc(-c2cccs2)s1)c1ccc(F)cc1F,log fold change Tl+ flux,F380Y,-0.00876 (inactive)
same,log fold change Tl+ flux,F380Y/beta1,0.022 (inactive)
same,log fold change Tl+ flux,F380Y/beta2Delta,0.0129 (inactive)
same,log fold change Tl+ flux,F380Y/beta4,0.0546 (inactive)
same,log fold change Tl+ flux,[7],0.0119 (inactive)
same,log fold change Tl+ flux,R275C,-0.00813 (inactive)
same,log fold change Tl+ flux,R275C/beta1,0.00849 (inactive)
same,log fold change Tl+ flux,R275C/beta2Delta,0.0495 (inactive)
same,log fold change Tl+ flux,R275C/beta4,-0.00599 (inactive)
same,log fold change Tl+ flux,R275C/Slo1WT/beta2,0.0293 (inactive)
CSc1nc2cc(Oc3cccc(Cl)c3Cl)c(Cl)cc2[nH]1,parasite load remaining,[1],14.4% (inactive)
same,viability,[1],78.3%
same,fluorescence ratio,[2],0.98 (inactive)
same,inhibition,[3],5.94% (inactive)
same,inhibition,[8],3.75% (inactive)
same,fluorescence ratio,[4],0.96 (inactive)
same,mean signal,[5],206 (inactive)
same,red/green cell ratio (normalised),[9],0.82 (inactive)
same,normalised cell number,[9]; [15],1.26
same,normalised cell number,[9]; [16],1.03
same,fold change,[6]; [11],0.963 (inactive) and 0.988 (inactive)
same,fold change,[6]; [12],1.31 and 0.403
same,cell count,[6]; [13],5860 and 7990
same,cell count,[6]; [14],6080 and 8080
same,z-score,[10]; [17],-0.167 (inactive) and -0.17 (inactive)
same,z-score,[10]; [18],-0.137 and -0.629
same,log fold change Tl+ flux,F380Y,-0.0619 (inactive)
same,log fold change Tl+ flux,F380Y/beta1,0.0498 (inactive)
same,log fold change Tl+ flux,F380Y/beta2Delta,-0.03 (inactive)
same,log fold change Tl+ flux,F380Y/beta4,0.0138 (inactive)
same,log fold change Tl+ flux,[7],-0.000443 (inactive)
same,log fold change Tl+ flux,R275C,0.0179 (inactive)
same,log fold change Tl+ flux,R275C/beta1,0.416 (active)
same,log fold change Tl+ flux,R275C/beta2Delta,0.248 (active)
same,log fold change Tl+ flux,R275C/beta4,0.0585 (inactive)
same,log fold change Tl+ flux,R275C/Slo1WT/beta2,0.0178 (inactive)
COc1nc(C)nc(Cl)c1NC1=NCCN1,parasite load remaining,[1],85.8% (inactive) and 79.7% (inactive)
same,viability,[1],72.6% and 70.2%
same,fluorescence ratio,[2],1.09 (inactive)
same,inhibition,[3],4.36% (inactive)
same,inhibition,[8],5.29% (inactive)
same,fluorescence ratio,[4],1.07 (inactive)
same,mean signal,[5],246 (inactive)
same,z-score,[10]; [17],-0.211 (inactive) and 0.715 (inactive)
same,z-score,[10]; [18],0.176 and 0.122
same,log fold change Tl+ flux,F380Y,-0.00461 (inactive)
same,log fold change Tl+ flux,F380Y/beta1,-0.0516 (inactive)
same,log fold change Tl+ flux,F380Y/beta2Delta,-0.0248 (inactive)
same,log fold change Tl+ flux,F380Y/beta4,-0.00507 (inactive)
same,log fold change Tl+ flux,[7],-0.00669 (inactive)
same,log fold change Tl+ flux,R275C,-0.0325 (inactive)
same,log fold change Tl+ flux,R275C/beta1,-0.0423 (inactive)
same,log fold change Tl+ flux,R275C/beta2Delta,-0.005 (inactive)
same,log fold change Tl+ flux,R275C/beta4,-0.00418 (inactive)
same,log fold change Tl+ flux,R275C/Slo1WT/beta2,-0.0114 (inactive)
O=c1[nH]c(=O)n(C2CCCO2)cc1F (stereo not drawn),parasite load remaining,[1],107% (inactive) and 21.2% (inactive)
same,viability,[1],73.5% and 76.5%
same,fluorescence ratio,[2],1.08 (inactive)
same,inhibition,[3],6.73% (inactive)
same,inhibition,[8],5.29% (inactive)
same,fluorescence ratio,[4],1.04 (inactive)
same,mean signal,[5],283 (inactive)
same,fold change,[6]; [11],0.803 (inactive) and 0.835 (inactive) and 0.463 (active)
same,fold change,[6]; [12],1.28 and 1.27 and 3.72
same,cell count,[6]; [13],7370 and 6840 and 4080
same,cell count,[6]; [14],9180 and 8190 and 8820
same,z-score,[10]; [17],-0.322 (inactive) and 0.511 (inactive) and 0.255 (inactive)
same,z-score,[10]; [18],-0.199 and -0.575 and -0.0895
same,log fold change Tl+ flux,F380Y,-0.0407 (inactive)
same,log fold change Tl+ flux,F380Y/beta1,0.033 (inactive)
same,log fold change Tl+ flux,F380Y/beta2Delta,-0.0133 (inactive)
same,log fold change Tl+ flux,F380Y/beta4,-0.0214 (inactive)
same,log fold change Tl+ flux,[7],0.0446 (inactive)
same,log fold change Tl+ flux,R275C,-0.0615 (inactive)
same,log fold change Tl+ flux,R275C/beta1,-0.0291 (inactive)
same,log fold change Tl+ flux,R275C/beta2Delta,-0.0162 (inactive)
same,log fold change Tl+ flux,R275C/beta4,-0.0234 (inactive)
same,log fold change Tl+ flux,R275C/Slo1WT/beta2,0.00334 (inactive)
COc1ccc2[nH]c(S(=O)Cc3ncc(C)c(OC)c3C)nc2c1 (stereo not drawn),parasite load remaining,[1],75.4% (inactive)
same,viability,[1],78.3%
same,fluorescence ratio,[2],1.05 (inactive)
same,inhibition,[3],-1.19% (inactive)
same,inhibition,[8],-0.1% (inactive)
same,fluorescence ratio,[4],1.01 (inactive)
same,mean signal,[5],220 (inactive)
same,red/green cell ratio (normalised),[9],0.83 (inactive)
same,normalised cell number,[9]; [15],1.11
same,normalised cell number,[9]; [16],0.92
same,fold change,[6]; [11],1.06 (inactive) and 1.02 (inactive)
same,fold change,[6]; [12],1.73 and 0.384
same,cell count,[6]; [13],9290 and 8180
same,cell count,[6]; [14],8760 and 8050
same,z-score,[10]; [17],-0.201 (inactive)
same,z-score,[10]; [18],0.0948
same,log fold change Tl+ flux,F380Y,0.0414 (inactive)
same,log fold change Tl+ flux,F380Y/beta1,0.0445 (inactive)
same,log fold change Tl+ flux,F380Y/beta2Delta,-0.007 (inactive)
same,log fold change Tl+ flux,F380Y/beta4,0.0255 (inactive)
same,log fold change Tl+ flux,[7],0.0493 (inactive)
same,log fold change Tl+ flux,R275C,-0.061 (inactive)
same,log fold change Tl+ flux,R275C/beta1,0.0126 (inactive)
same,log fold change Tl+ flux,R275C/beta2Delta,0.00561 (inactive)
same,log fold change Tl+ flux,R275C/beta4,0.0354 (inactive)
same,log fold change Tl+ flux,R275C/Slo1WT/beta2,0.0116 (inactive)
